Sampled rows, rich in hits. Any-hit rate of the full collection: about 1.1%.
cytoskel mod: alters cytoskeleton assembly in HUVEC cells | HUVEC TNFa F-actin phalloidin imaging, high content | inhibition, % at 2 µM | actives 0.18% (n = 91,000) | AID 836;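 active = inhibition above the batch mean plus 3 SD and confirmed as a hit by visual image inspection, cut at about 30% in these data, passing the limit was not always enough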
VCAM1 TNFa inh: reduces TNF alpha induced VCAM1 expression in HUVEC. inhibition, % at 2 µM. actives 0.48% (n = 95,000). HUVEC TNFa-induced VCAM-1 immunofluorescence, high-content imaging. AID 802;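 active = inhibition above the batch mean plus 3 SD, with images confirmed as a hit by eye, cut at about 37% in these data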;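 note: 0% = TNF-stimulated DMSO wells and 100% = unstimulated control wells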
E-sel TNF inh: blocks E-selectin expression induced by TNF alpha | HUVEC TNFa-induced E-selectin immunofluorescence, high content | inhibition, % at 2 µM | actives 0.71% (n = 120,000) | AID 1246;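 active = inhibition above the batch mean plus 3 SD, and confirmed as a hit on visual image review, cut at about 43% in these data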;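 note: 0% = TNF-stimulated DMSO wells and 100% = unstimulated control wells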
HUVEC tox TNFa: toxic to HUVEC cells under TNF alpha stimulation; actives 0.17% (n = 93,000); cell count reduction, % at 2 µM; HUVEC TNFalpha-stimulated, Hoechst cell count, imaging;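 active = cell count reduction exceeding the screen mean by over 5 SD, scaled to untreated wells per plate, cut at about 78% in these data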;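 note: cells counted after 24 h of TNF alpha exposure following the 1 h pretreatment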
Active calls of the source: *; x = no result given.

SMILES | cytoskel mod | VCAM1 TNFa inh | E-sel TNF inh | HUVEC tox TNFa
COc1cc2c(cc1OC)CN(CC(=O)Nc1ccc(Cl)c(S(=O)(=O)N(C)C)c1)CC2 | x | x | -42 | x
Cc1ccc(S(=O)(=O)N(CC(=O)NCc2ccco2)Cc2ccc(F)cc2)cc1 | 100* | x | -26 | x
O=S(=O)(Cc1ccccc1Cl)N1CCN(Cc2ccc3c(c2)OCO3)CC1 | 47* | 3 | -18 | -25
Cc1ccnc(N(C(=O)c2cccs2)C(=O)c2cccs2)c1 | -3 | 13 | 12 | 24
CCN(CC)S(=O)(=O)c1ccc(-c2nnc(SCC(=O)Nc3ccc(OC)cc3)o2)cc1 | 12 | 40 | 64* | 9
COc1cc(S(=O)(=O)NC2CCCC2)ccc1Cl | -1 | 9 | 0 | -24
N#Cc1c2c(c(NCc3ccco3)n3c1nc1ccccc13)CCC2 | -5 | 52 | x | 84*
CN(C)c1nc(N(C)C)nc(N(C#N)CCOc2ccccc2)n1 | 8 | 97* | -1 | -3
O=C(/C=C/Nc1ccc(F)cc1F)c1cccs1 | x | x | -26 | x
C=CCNC(=O)COC(=O)c1cccnc1Nc1ccccc1F | x | x | 2 | x
Cn1cccc1C(=O)OCC(=O)Nc1cc(C(C)(C)C)nn1-c1ccccc1 | 72* | -7 | 12 | -6
O=C(Nc1ccccc1C(=O)N/N=C/c1ccco1)c1ccc(F)cc1 | x | x | 94* | x
CC(=O)N1N=C(c2ccco2)CC1c1ccc(Br)cc1 (configuration not stated) | x | x | -15 | x
O=C(O)CSC1c2ccccc2C(=O)N1Cc1ccccc1 (configuration not stated) | 29 | -4 | 69* | -13
COc1ccc(CCNc2oc(COc3ccccc3F)nc2C#N)cc1 | 62* | 6 | x | -42
CCCn1c(CN2CCN(c3cccc(Cl)c3)CC2)nc2c1c(=O)n(C)c(=O)n2C | -10 | 5 | 62* | -20
COc1cc(OC)cc(C(=O)NCC(=O)N2CCCCC2)c1 | -21 | 6 | 7 | -7
CCN(CC)CC(=O)Nc1sc(C)c(C)c1C(=O)c1ccc(C)cc1 | x | x | 4 | x
O=C1Nc2ccc(S(=O)(=O)N3CCCC3)c3cccc1c23 | -2 | -14 | 18 | -12
Cc1ccc(CSc2ncccc2C(=O)O)cc1 | 4 | -2 | 5 | -24
CCC(=O)Nc1ccc(NC(=O)c2ccccc2Cl)nc1 | -9 | 30 | 5 | 62
C=CCN(CC=C)C(=O)Nc1cc(Cl)ccc1OC | -7 | 0 | 53* | 8
COc1cccc(N=c2oc3ccc(OC)cc3cc2-c2nc3ccccc3[nH]2)c1 | -6 | 25 | 14 | -6
Cc1cc(C)cc(CSCC(=O)N/N=C/c2ccc(OCC(=O)NCc3ccco3)cc2)c1 | 12 | 0 | 48 | 9
CCCOc1ccc2ccccc2c1/C=N/n1cnnc1 | -4 | 8 | -10 | -16
SMILES | cytoskel mod | VCAM1 TNFa inh | E-sel TNF inh | HUVEC tox TNFa
Cc1c(C(=O)Nc2ccccc2)oc2c1C(=O)CC(C)(C)C2 | -8 | -1 | 20 | 10
CCNC(=S)N1CCN(c2ccc([N+](=O)[O-])cc2)CC1 | -11 | 1 | -39 | -6
CC(=O)c1ccc(NS(=O)(=O)c2cccc(C)c2)cc1 | -2 | -74 | 22 | -7
CCc1nc2ccccc2n1Cc1ccc(OC)c(OC)c1 | 29 | 14 | 7 | 12
CC1(C)CC(=O)c2c(n(-c3cccc4ccccc34)ccc2=O)C1 | 2 | 5 | 5 | 36
Oc1ccc(N2CCN(c3ncnc4sc(-c5ccccc5)cc34)CC2)cc1 | x | x | 100* | x
Cc1cccc(N(CC(=O)N/N=C/c2ccc(OCC(=O)NCc3ccco3)cc2)S(C)(=O)=O)c1C | 0 | 78* | -3 | 44
O=C(O)C1C2C=CC(C2)C1C(=O)NCCCc1ccccc1 (configuration not stated) | x | x | 68* | x
CCCOc1ccccc1C1CC(=O)Nc2cc3c(cc21)OCCO3 (configuration not stated) | -22 | 51* | -20 | 62
COc1ccc(-c2nc(C#N)c(NCC3CCCO3)o2)cc1 (configuration not stated) | 6 | 35 | -21 | -18
CS(=O)(=O)c1ccc(S(=O)CC(=O)OCc2ccccc2)c([N+](=O)[O-])c1 (configuration not stated) | x | x | 100* | x
Cc1ccc(Cn2ncc3c(N4CCN(C5CCCC5)CC4)ncnc32)cc1 | x | x | 100* | x
O=C(CN1CCN(CC(=O)Nc2ccc(OCc3ccccc3)cc2)CC1)Nc1ccc(F)cc1 | 41 | -2 | 64* | 3
Cc1nc2scc(-c3ccccc3)c2c(=O)n1N=C1C=CC(=O)C=C1 | x | x | 88* | x
O=C(NC(=S)N(Cc1ccccc1)c1ccccn1)C1CCCCC1 | x | x | -11 | x
Cc1ccc(-c2cc(NC(=O)CCl)n(-c3ccccc3)n2)cc1 | -3 | 1 | 86* | -13
N#Cc1ccsc1NC(=O)COc1ccc(-c2nnco2)cc1 | x | x | -2 | x

Source: PubChem
